Rows were chosen to be rich in hits. Some 6.5% of all compounds tested hit in one or more screens of this group.
Marburg entry inh – blocks Marburg virus binding to or entry into cells. Marburg virus pseudotyped entry inhibition, cell reporter. Potency, µM (doses to about 37.8 µM), without a hit: at the highest dose activity change, negative = inhibition, most hits filed as inhibitors. actives 1.8% (n = 300,000). AID 540276; calls by dose curve; tested in HEK293 cells; also: potency is read from the fitted curve at half-maximal effect
VACV Venus inh – inhibitors of vaccinia virus (Venus reporter). AID 720580. actives 0.46% (n = 330,000). Vaccinia virus Venus reporter expression, fluorescence. Potency, µM (highest dose often 36.5 µM), without a hit: top-dose activity change, negative = inhibition, hits mostly inhibitors; calls by dose curve; tested in A549 cells; also: potency is read from the fitted curve at half-maximal effect; nearly all actives have a fitted effect of over 30% in size
FMDV inh – foot and mouth disease virus antiviral activity | FMDV antiviral cell-based qHTS | actives 1.2% (n = 410,000) | Potency, µM (highest dose often 57.9 µM), inactives show top-dose activity change, negative = inhibition, usual class: inhibitors | AID 1159524; calls by dose curve; tested in HEK293T cells; also: read-out not given here; potency is read from the fitted curve at half-maximal effect; nearly all actives have a fitted effect of over 45% in size
HCMV inh – inhibitors of human cytomegalovirus. actives 4.5% (n = 410,000). activity change, negative = inhibition, % at 57.5 µM. HFF cells, HCMV-luciferase reporter, 72 h; stronger effect = lower value. AID 1259415; in the data active = activity change below about -60%; inconclusive = no clear call, values can overlap the other calls; inactive = above about -39%
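Cell-based, HFFs, 1000 cells/well, 16 h 37C; cpds in DMSO + HCMV-luc, MOI 1 PFU/cell; 72 h 37C; OneGlo luminescence after 5 min RT; norm. to buffer vs Salinomycin 10uM.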
Lassa entry inh – Lassa virus entry inhibition; actives 1.2% (n = 300,000); Lassa virus pseudotype entry inhibition, cell reporter; Potency, µM (titrated, usually from 37.9 µM), for inactives: at the top dose activity change, negative = inhibition, actives largely listed as inhibitors; calls by dose curve; tested in HEK293 cells; also: potency is read from the fitted curve at half-maximal effect; nearly all actives have a fitted effect of over 50% in size
VACV mCherry inh – inhibitors of vaccinia virus infection (mCherry reporter signal). Vaccinia virus mCherry reporter infection, fluorescence. Potency, µM (doses to about 36.5 µM), without a hit: at the top dose activity change, negative = inhibition, hits mostly inhibitors. actives 0.63% (n = 310,000); calls by dose curve; tested in A549 cells; also: potency is read from the fitted curve at half-maximal effect; nearly all actives have a fitted effect of over 35% in size
An asterisk follows results filed as active; i = inactive; ? = inconclusive; . = no result shown; + = active, no number; ! = not active in a repeat; [ ] = remark or other dose. % is scaled to controls: 0 for no effect and ±100 for the full control effect.

SMILES | Marburg entry inh | VACV Venus inh | FMDV inh | HCMV inh | Lassa entry inh | VACV mCherry inh
C[C@@H]1CC2=CCCC2[C@]2(O1)C(=O)Nc1cccc(Br)c12 (stereo partly specified) | 1.3%[14.2 µM] | . | . | . | . | .
COc1cc(-c2noc(-c3ccc(NCCc4ccccc4)c([N+](=O)[O-])c3)n2)cc(OC)c1OC | -17.0%[46.1 µM] | 0.2% | -3.6% | 24.3 | -16.8%[46.1 µM] | 4.4%
CCCCOc1ccc(C(=O)NCC(=O)NCC(c2cccs2)N2CCOCC2)cc1 (stereo unspecified) | . | . | 1.4% | + | . | .
CC1CCc2c(N3CCC(O)CC3)c(F)cc3c(=O)c(C(=O)O)cn1c23 (stereo unspecified) | . | -19.6% | -0.5% | 36.4 | . | i
COc1ccc(-c2noc(C3CCCN(C(=O)c4ccccc4OC)C3)n2)cc1 (stereo unspecified) | ? | -23.2% | -28.7% | -83.9* | -23.6%[46.1 µM] | i
C/C(=N\NC(=O)C1CCCN(S(=O)(=O)c2ccccc2)C1)c1ccccn1 (stereo unspecified) | ? | ? | ? | -92.6* | ? | ?
OCC(O)C(O)C(O)C(O)C(O)CO (stereo unspecified) | . | -16.9% | -1.8% | . | . | -11.7%
CCN1C(=O)C[C@H](N2CCN(c3ccc(OC)cc3)CC2)C1=O | 10.1% | . | . | . | . | .
COc1ccc(-c2cc(C(F)(F)F)nc(S(=O)(=O)CCC(=O)N3CCOCC3)n2)cc1 | ? | -3.4% | -10.7% | 96.2 | ? | .
O=C(Nc1ccc(F)cc1)N1CCN(c2ccc3nnc(-c4ccc(F)cc4)n3n2)CC1 | 0.8%[46.1 µM] | ? | ? | -69.5*! | . | ?
CCOc1ccc(-n2c(-c3ccccc3)c[n+]3c2CCCCC3)cc1 | . | . | ? | -100.2* | . | .
Cc1cc(C(=O)NNC(=O)Nc2ccc(Cl)cc2)no1 | -15.5%[46.1 µM] | -2.2%[7.34 µM] | 0.3% | 85.5 | -9.2% | -2.9%[7.34 µM]
Cc1nonc1C(=O)N/N=C/c1ccc(O)cc1O | ? | ? | 28.3% | 14.5 | ? | 8.91µM*
COc1ccccc1N1CCN(CC2CN3C(=O)N(C)c4ccccc4C3=N2)CC1 (stereo unspecified) | . | -13.0% | -23.4% | . | . | -9.0%
O=C1O/C(=C/Br)CCC1c1cccc2ccccc12 (stereo unspecified) | 10µM* | . | . | . | 20.6µM* | .
CN1[C@@H]2CC[C@H]1CC(OC(c1ccccc1)c1ccccc1)C2 (stereo partly specified) | 5.01µM* | -10.3% | 0.3% | . | . | -21.0%
Cc1ccccc1NS(=O)(=O)c1ccc2[nH]cc(C(=O)NCCc3ccccc3)c(=O)c2c1 | . | -9.9% | -0.5% | -0.1 | ? | -9.3%
Cc1c(C(=O)NCCN(C)C)oc2c1-c1nn(Cc3cccc(Cl)c3)cc1CC2 | . | -3.9% | -14.5% | -68.4* | 22.7%[46.1 µM] | -5.9%
CCN(C(=O)COC(=O)CNC(=O)C12CC3CC(CC(C3)C1)C2)C1CCS(=O)(=O)C1 (stereo unspecified) | 15.3% | -6.7% | 0.3% | -101.9* | 4.7% | i
CC1=C(C(=O)OC2CCCC2)C(c2cccc(Cl)c2Cl)CC(=O)N1 (stereo unspecified) | -47.0%[46.1 µM] | -15.2% | ? | -74.6* | 14.7%[46.1 µM] | -17.6%
CC[C@@]1(O)C(=O)OCc2c1cc1n(c2=O)Cc2cc3c(CN(C)C)c(O)ccc3nc2-1 | . | ? | -11.7% | -97.3* | . | ?
Cn1nc(-c2ccc(OCC(=O)N3CCN(Cc4ccccc4)CC3)cc2)c2ccccc2c1=O | 8.2µM* | ? | 15.8µM* | ? | -15.2% | -14.0%
CCN(CCCC(=O)c1ccc(F)cc1)CCc1ccccc1 | 3.55µM* | -20.4% | 2.6% | -9.0 | ? | -17.6%
O=C(NC1CCCCC1)N1CC(=O)N2[C@H](CO)[C@H](c3ccc(Br)cc3)[C@@H]2C1 | . | . | . | -18.1 | . | .
Nc1nc(-c2ccc3c(c2)OCCO3)cs1 | -15.8% | 7.08µM* | 33.9% | 77.7 | 7.4% | -18.1%[1.46 µM]
SMILES | Marburg entry inh | VACV Venus inh | FMDV inh | HCMV inh | Lassa entry inh | VACV mCherry inh
CC(=O)Nc1ccc(S(=O)(=O)Nc2nc3ccc(C)cc3s2)cc1 | 4.5% | . | 107.6% | 42.9 | 9.1% | .
CCN(CC)C(=O)CSC1=C(C#N)[C@H](c2ccco2)C(C(=O)OCCOC)=C(C)N1 | 9.3% | . | . | . | . | .
CC1=C(C(=O)Nc2ccc(C(=O)N3CCN(c4cccc(Cl)c4)CC3)cc2)SCCO1 | . | . | -2.2% | 4.7 | . | .
c1ccc2nc(-c3ccc(N4CCOCC4)cc3)ccc2c1 | 2.31µM* | . | -0.9% | -26.7 | 3.66µM* | .
COc1ccc(-n2c(/C=C3/C(=O)Nc4ccccc43)nc3ccccc3c2=O)cc1 | ? | -6.4% | ? | ? | ? | i
COc1cccc(NC(=O)c2nnn(CC(=O)Nc3cc(C)cc(C)c3)c2N)c1 | . | 0.0%[7.34 µM] | -11.3% | ? | . | i[7.34 µM]
COc1cc(-c2nc3ccccn3c2NCc2ccccc2)ccc1SC1CCCCC1 | . | ? | 22.4µM* | . | . | ?
NC(=O)CSc1nnc(Cn2cnc3ccccc32)o1 | . | . | -21.1% | -5.6 | . | .
COc1ccc(C(O)(C2CCCCC2)C(CN2CCOCC2)c2ccccc2)cc1 (stereo unspecified) | . | . | -10.0% | -60.6* | . | .
CCCCn1c(N)c(N(CCOC)C(=O)C2CCN(S(=O)(=O)c3ccc(F)cc3)CC2)c(=O)[nH]c1=O | 18.2% | -9.0% | -27.7% | -36.3 | 11.0% | -11.5%
CCc1cc2c(nc1CC)CCCN2CCOC | . | . | . | 3.3 | . | .
CCOC(=O)c1cccc(NC(=O)C(C)n2c(C)c3cnn(-c4ccccc4)c(=O)c3c2C)c1 (stereo unspecified) | 3.1%[46.1 µM] | -8.8% | 0.0% | -29.2 | ? | -12.5%
c1ccc2c(-c3ccc(OCCN4CCCCC4)cc3)c(-c3ccsc3)sc2c1 | . | -29.1% | ? | -23.3 | . | ?
O=C(Nc1ccc(N2CCN(C(=O)c3ccccc3)CC2)c(Cl)c1)c1ccco1 | ? | ? | -68.2% | -32.8 | ? | -24.6%
COc1cc2ccc(C(C)=NNC(N)=S)cc2cc1OC | . | ? | 23.4% | 60.8 | . | 6.31µM*
CN(C)S(=O)(=O)Oc1cccc(C(=O)Nc2ccc(Cl)cc2)c1 | ? | . | -29.1% | -28.8 | 14.6µM* | .
O=C(Nc1ccc2c(c1)OCCO2)c1[nH]c(C(F)(F)F)nc1-c1ccccc1 | . | -10.7% | -18.8% | -74.4* | . | i
COc1ccccc1NC(=O)c1ccccc1-c1nc(-c2ccccc2OC)no1 | 11.6µM* | . | 4.3% | 64.2 | ? | .
Cc1cc(C)c2oc(-c3cc(NC(=O)Cc4ccccc4)ccc3Cl)nc2c1 | 6.6%[46.1 µM] | -16.8% | 6.4% | -21.4 | -10.4%[46.1 µM] | -2.7%
CC(C)(C)Nc1oc(-c2ccccc2)nc1-c1cccc2ccccc12 | -3.9%[14.2 µM] | . | . | . | . | .
CN(CCC#N)c1ccc(/C=C/c2ccnc3ccccc23)cc1 | . | -14.3% | . | . | . | -27.4%
COc1ccc(-n2nc(C(=O)NCCc3ccc(OC)c(OC)c3)c3c4ccccc4n(C)c3c2=O)cc1 | -1.3%[46.1 µM] | -0.7%[7.34 µM] | 0.0% | 66.9 | ? | -11.5%[7.34 µM]
CCOC(=O)CNC(=O)CSc1ncnc2c1cnn2-c1ccc(OC)cc1 | 11.2µM* | -22.8% | 0.0% | 50.1 | ? | .
COc1ccccc1Oc1ccc(Oc2ccccc2OC)cc1 | 10µM* | 4.2% | -19.7% | -19.3 | ? | ?
